In test [1] the target is Progesterone receptor (Homo sapiens) (UniProt P06401). Nature of the test: qHTS assay to identify small molecule agonists of the progesterone receptor (PR) signaling pathway (AID 1346784; calls by dose curve; also: nearly all actives have a fitted effect of over 30% in size). The procedure, abridged:
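Cells (PR-UAS-bla HEK 293T, GripTite) were plated in assay medium containing 2% charcoal-stripped FBS and incubated 6 hr. Test compounds in DMSO were added for 16 hr at 37C. FRET substrate was then loaded for 2 hr at room temperature before fluorescence reading.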
In general terms: In qHTS, concentration-response curves come from the screen itself.

Test [2] has the same target. Nature of the test: qHTS assay to identify small molecule antagonists of the progesterone receptor (PR) signaling pathway (AID 1346795; active = well fitted inhibition curve with a large enough effect in the signal ratio in the repeat runs, not every such curve was filed as active; the % refers to the signal ratio; also: potency is read from the fitted curve at half-maximal effect). The procedure, abridged: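 Antagonist mode: compounds tested against 1 nM (final) promegestone stimulation in HEK293T cells expressing PR-UAS-bla reporter, 16 hr at 37C, 5% CO2; beta-lactamase activity detected via B/G FRET substrate after 2 hr at room temperature.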

Test [3] in a line: qHTS assay to identify small molecule antagonists of the progesterone receptor (PR) signaling pathway - cell viability counter screen (AID 1346798). Also: series mostly up to about 92 µM; nearly all actives have a fitted effect of over 50% in size. Put shortly: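 Counter screen for cytotoxicity: viability of PR-UAS-bla HEK293T cells was measured with CellTiter-Glo luminescence following 16 hr compound exposure in the presence of R5020.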
Test [4] in a line: qHTS assay to identify small molecule agonists of the progesterone receptor (PR) signaling pathway - cell viability counter screen (AID 1346799; calls by dose curve; also: nearly all actives have a fitted effect of over 45% in size; also: potency is read from the fitted curve at half-maximal effect). Put shortly:
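Cells (PR-UAS-bla HEK293T) are plated at 3,000/well in 2% charcoal-stripped FBS medium, rested 6 hr, dosed and incubated 16 hr at 37C. CellTiter-Glo is then added and luminescence measured after 30 min at room temperature.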

A short description of test [5]: qHTS assay to identify small molecule antagonists of the TGF-beta/Smad signaling pathway - cell viability counter screen (AID 1346824). Also: nearly all actives have a fitted effect of over 50% in size. The procedure, abridged: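 Cytotoxicity counter-screen run in the same wells as the beta-lactamase Smad reporter read: CellTiter-Glo luminescence after 30 min at room temperature. HEK 293T SBE-bla cells had 5 hr compound exposure at 37 C with TGF-beta1 (0.25 ng/mL stock).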

The nature of test [6]: qHTS assay to identify small molecule agonists of the TGF-beta/Smad signaling pathway - cell viability counter screen (AID 1346829). Also: nearly all actives have a fitted effect of over 45% in size. Also: potency is read from the fitted curve at half-maximal effect. The procedure, abridged: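 After overnight seating at 37 C and 5% CO2, reporter cells got compounds for 5 hr and FRET substrate for 2 hr; cell viability then came from CellTiter-Glo luminescence.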
Test [7] is described as follows: Human pregnane X receptor (PXR) small molecule agonists, qHTS cell viability counter screen (AID 1346977). Also: nearly all actives have a fitted effect of over 50% in size. Also: potency is read from the fitted curve at half-maximal effect. The procedure, abridged:
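Cytotoxicity counter screen run in the same wells as the PXR luciferase assay, using PXR-Luc HepG2 cells in charcoal-stripped serum medium. Viability: CellTiter-Fluor fluorescence after 24hr compound treatment.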

Test [8] can be described thus: Caspase-3/7 induction in HepG2 cells by small molecules, qHTS assay (AID 1346978). Also: nearly all actives have a fitted effect of over 15% in size. The procedure, abridged:
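Caspase-3/7 induction was measured by Caspase-Glo 3/7 luminescence (30 min, room temperature) after a 17 hr compound exposure of wild-type HepG2 cells seeded at 2,000 per well and pre-incubated 5 hr.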

Test [9] can be described thus: Caspase-3/7 induction in CHO-K1 cells by small molecules, qHTS assay (AID 1346980). Also: nearly all actives have a fitted effect of over 15% in size. Also: potency is read from the fitted curve at half-maximal effect. Put shortly: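 Luminescent Caspase-Glo 3/7 read (30min, room temperature) quantified apoptosis induction. Cells were wild-type CHO-K1, treated with compound for 17hr at 37 C and 5% CO2.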
Test [10] is described as follows: Caspase-3/7 induction in HepG2 cells by small molecules, qHTS cell viability counter screen (AID 1346981). Also: nearly all actives have a fitted effect of over 30% in size. Also: potency is read from the fitted curve at half-maximal effect. The procedure, abridged:
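Fluorescence read-out of live-cell protease activity (CellTiter-Fluor) after 1 hr with reagent. This was measured in the same wells as the caspase-3/7 luminescence, on HepG2 cells exposed to DMSO-dissolved compounds for 16 hr at 37 C.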

In test [11] the target is Nuclear receptor subfamily 1 group I member 2 (Homo sapiens) (UniProt O75469). Nature of the test: Human pregnane X receptor (PXR) small molecule agonists, qHTS assay (AID 1346982). Also: nearly all actives have a fitted effect of over 35% in size. Also: potency is read from the fitted curve at half-maximal effect. The procedure, abridged: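 HepG2 PXR-Luc reporter line, 5% charcoal-stripped FBS; 5 hr pre-incubation, compound (DMSO) 24 hr at 37 C/5% CO2; ONE-Glo 30 min RT; luminescence read-out.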
Nuclear receptor subfamily 1 group I member 2 (Homo sapiens), sequence (O75469 whole entry, looked up): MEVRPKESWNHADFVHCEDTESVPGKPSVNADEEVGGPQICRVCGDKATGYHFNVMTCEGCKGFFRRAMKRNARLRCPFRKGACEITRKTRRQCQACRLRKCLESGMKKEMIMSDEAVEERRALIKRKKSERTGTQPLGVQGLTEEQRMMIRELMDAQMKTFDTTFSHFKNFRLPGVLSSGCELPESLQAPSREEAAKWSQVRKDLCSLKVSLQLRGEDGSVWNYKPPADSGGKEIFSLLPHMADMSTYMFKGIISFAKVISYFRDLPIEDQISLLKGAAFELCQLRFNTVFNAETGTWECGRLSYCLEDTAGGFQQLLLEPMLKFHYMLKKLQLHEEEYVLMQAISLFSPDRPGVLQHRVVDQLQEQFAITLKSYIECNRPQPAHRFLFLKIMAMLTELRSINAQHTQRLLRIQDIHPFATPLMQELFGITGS
The target in test [12] is Acetylcholinesterase (Homo sapiens) (UniProt P22303). Kind of test: Acetylcholinesterase (AChE) small molecule antagonists: colormetric cell-based qHTS assay (AID 1347395; calls by dose curve; also: nearly all actives have a fitted effect of over 30% in size). The procedure, abridged:
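Cells (SH-SY5Y, 2,000 per well) are seeded and left overnight at 37 C. Compound is added for 30 min, then DTNB and acetylthiocholine for a further 90 min at 37 C before absorbance-based thiocholine detection.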

Test [13] is described as follows: qHTS assay to identify small molecule agonists of the estrogen receptor alpha (ER-alpha) signaling pathway in the presence of an antagonist - cell viability counter screen (AID 1259386).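 Also: cells exposed to compounds for 22 h at 37 °C before the viability read; nearly all actives have a fitted effect of over 30% in size.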 Also: potency is read from the fitted curve at half-maximal effect. Put shortly:
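Read-out: CellTiter-Fluor fluorescence after 1hr reagent incubation, measured in the same wells as the luciferase readout. VM7Luc4E2 cells were exposed to 15 compound concentrations with 10.0nM ICI-182,780 for 22hr at 37C.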

Test [14] has as its target Thyrotropin-releasing hormone receptor (Homo sapiens) (UniProt P34981). Nature of the test: qHTS assay to identify small molecule antagonists of the thyrotropin-releasing hormone receptor (TRHR) signaling pathway (AID 1346877; active = well fitted inhibition curve with a large enough effect in the repeat runs, not every such curve was filed as active; also: series mostly up to about 51 µM). The procedure, abridged:
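HEK293/TRHR cells, 18 h, 37 °C; Ca2+ dye 2 h; cpd 5 min RT; TRH 1 nM final; fluorescence read 3 min, 1 s intervals; 15 concs, triplicate.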

For test [15] the target is unchanged. Nature of the test: qHTS assay to identify small molecule agonists of the thyrotropin-releasing hormone receptor (TRHR) signaling pathway (AID 1346891; calls by dose curve;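 also: HEK293 cells expressing TRHR with calcium dye readout; series mostly up to about 58 µM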). Put shortly: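 Cells: TRHR-Hek293, seeded and incubated 18 h. Dye loading: 2 h at 37 °C. Compound added from DMSO stock by pin tool. Read-out: kinetic calcium fluorescence over 3 min.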
Test [16] in a line: Caspase-3/7 induction in CHO-K1 cells by small molecules, qHTS cell viability counter screen (AID 1346979). Also: nearly all actives have a fitted effect of over 35% in size. Also: potency is read from the fitted curve at half-maximal effect. Put shortly:
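Cytotoxicity counter screen run in parallel with the caspase-3/7 assay: CHO-K1 cells, 16hr compound treatment at 37C, then CellTiter-Fluor for 1hr before fluorescence reading.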

Test [17] is described as follows: qHTS assay to identify small molecule agonists of the TGF-beta/Smad signaling pathway (AID 1346859; active = well fitted activation curve with a large enough effect in the signal ratio in the repeat runs, not every such curve was filed as active; the % refers to the signal ratio; also: series mostly up to about 77 µM). Put shortly: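 Reporter line: HEK 293T with stably integrated SBE-controlled beta-lactamase. Compound exposure lasts 5 hr at 37 C and 5% CO2; substrate loading follows for 2 hr at room temperature, with emission read at 460 and 530 nm.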

Structures are written as SMILES. Values without a mark were called inactive. Records with an inconclusive call do not appear. Activity calls are given as the source filed them. Unless noted, calls follow the shape of the dose curve; as a rule, active = well fitted curve in the direction sought with a large enough effect in the repeat runs; inconclusive = weak or mixed curves; inactive = no such curve, though single readings can be large; an effect the other way counts as inactive or inconclusive.

Thyrotropin-releasing hormone receptor (Homo sapiens), sequence (P34981 whole entry, looked up): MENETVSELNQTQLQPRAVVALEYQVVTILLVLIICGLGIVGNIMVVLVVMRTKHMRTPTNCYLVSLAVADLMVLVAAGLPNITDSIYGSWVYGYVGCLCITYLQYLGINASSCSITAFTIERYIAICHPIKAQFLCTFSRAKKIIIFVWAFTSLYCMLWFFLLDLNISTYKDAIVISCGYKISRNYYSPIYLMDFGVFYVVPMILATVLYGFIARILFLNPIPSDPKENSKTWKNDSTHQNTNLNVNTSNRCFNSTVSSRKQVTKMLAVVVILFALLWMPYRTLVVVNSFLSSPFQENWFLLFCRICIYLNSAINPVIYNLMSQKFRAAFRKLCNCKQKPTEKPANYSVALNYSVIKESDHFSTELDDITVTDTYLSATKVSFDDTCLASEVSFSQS
Acetylcholinesterase (Homo sapiens), sequence (P22303 whole entry, looked up): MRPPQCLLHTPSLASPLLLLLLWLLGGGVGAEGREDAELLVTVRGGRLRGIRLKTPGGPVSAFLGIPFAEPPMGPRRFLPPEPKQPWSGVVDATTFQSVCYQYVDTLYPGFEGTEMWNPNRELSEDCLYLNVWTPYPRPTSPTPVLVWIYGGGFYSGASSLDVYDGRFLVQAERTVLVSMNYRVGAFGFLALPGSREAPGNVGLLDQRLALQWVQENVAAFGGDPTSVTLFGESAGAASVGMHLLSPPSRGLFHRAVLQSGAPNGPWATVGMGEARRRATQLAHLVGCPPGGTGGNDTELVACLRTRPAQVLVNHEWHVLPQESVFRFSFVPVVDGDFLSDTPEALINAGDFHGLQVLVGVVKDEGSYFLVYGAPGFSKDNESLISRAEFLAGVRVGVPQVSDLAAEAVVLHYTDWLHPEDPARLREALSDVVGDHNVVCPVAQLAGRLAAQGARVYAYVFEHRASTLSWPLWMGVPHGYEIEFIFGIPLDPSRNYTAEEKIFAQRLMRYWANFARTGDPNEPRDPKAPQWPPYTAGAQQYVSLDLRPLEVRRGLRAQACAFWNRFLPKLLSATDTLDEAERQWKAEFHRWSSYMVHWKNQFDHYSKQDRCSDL
Progesterone receptor (Homo sapiens), sequence (P06401 whole entry, looked up): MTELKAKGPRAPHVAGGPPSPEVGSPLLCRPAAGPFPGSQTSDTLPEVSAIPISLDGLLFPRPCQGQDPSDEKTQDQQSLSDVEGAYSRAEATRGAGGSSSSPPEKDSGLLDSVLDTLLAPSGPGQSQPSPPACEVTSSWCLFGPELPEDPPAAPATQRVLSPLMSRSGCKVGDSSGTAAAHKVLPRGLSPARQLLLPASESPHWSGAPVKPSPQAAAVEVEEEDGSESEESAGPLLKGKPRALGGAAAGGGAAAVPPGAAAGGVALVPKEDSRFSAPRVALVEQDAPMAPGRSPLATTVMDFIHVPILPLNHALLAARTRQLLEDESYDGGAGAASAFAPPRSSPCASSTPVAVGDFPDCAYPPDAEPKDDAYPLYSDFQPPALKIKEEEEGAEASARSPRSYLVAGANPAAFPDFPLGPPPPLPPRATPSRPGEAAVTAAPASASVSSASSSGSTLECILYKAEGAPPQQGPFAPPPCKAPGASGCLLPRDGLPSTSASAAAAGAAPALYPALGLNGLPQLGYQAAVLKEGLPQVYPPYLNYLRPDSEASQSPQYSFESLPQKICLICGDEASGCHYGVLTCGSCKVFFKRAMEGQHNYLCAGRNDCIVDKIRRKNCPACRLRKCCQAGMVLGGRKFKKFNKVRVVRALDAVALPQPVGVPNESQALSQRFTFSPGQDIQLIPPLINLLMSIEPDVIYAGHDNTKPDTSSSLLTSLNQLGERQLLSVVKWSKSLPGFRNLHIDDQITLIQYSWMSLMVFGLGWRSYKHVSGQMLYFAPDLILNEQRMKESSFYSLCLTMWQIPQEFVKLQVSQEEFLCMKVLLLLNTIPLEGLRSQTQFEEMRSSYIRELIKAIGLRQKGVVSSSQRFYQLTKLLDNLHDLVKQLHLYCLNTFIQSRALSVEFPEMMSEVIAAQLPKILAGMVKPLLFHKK

As for `O=C(Cl)c1ccccc1F`, the Potency entry in test [1], in test [2], in [3], in [4], in [5] and in test [6] was “inactive” in each case. In addition, the Potency result in test [7], in [8], in test [9], in test [10], in test [11] and in test [12] was “inactive” in each case.

`Fc1ccc(C(OCCN2CCN(CCCc3ccccc3)CC2)c2ccc(F)cc2)cc1`: the Potency in test [13] was 29.8 µM (active); in test [6], 23.9 µM (active); in test [7], 16.8 µM (active); in test [16], 11.9 µM (active); in test [9] it was 23.7 µM (active); in test [10], 23.7 µM (active). For the same compound, the Potency entry in test [14], in test [15], in test [11] and in [12] was “inactive” throughout.

For `Oc1cc(Cl)cc(Cl)c1`, the Potency entry in test [13], in test [5], in [6], in [15], in [7] and in [8] was “inactive” in each case. Further, the Potency result in [9], in test [10] and in test [12] was “inactive” each time. The compound was called inactive in test [17]. Further, the Potency in test [11] is 69.3 µM (active).

Regarding `NC1CCC(CC2CCC(N)CC2)CC1` (configuration not stated), the Potency entry in test [1], in test [2], in test [5], in test [6], in test [15] and in test [7] was “inactive” in each case. Besides, the Potency result in test [8], in test [16], in test [9], in test [10], in test [11] and in test [12] was “inactive” throughout. Moreover, the Potency in test [4] was 26.8 µM (active). The outcome in test [17] was inactive.

As for `c1ccc(Nc2ccc(Nc3ccccc3)cc2)cc1`, the Potency entry in [1], in test [5], in test [6], in [15], in test [8] and in test [9] was “inactive” throughout. In addition, the Potency entry in test [10] and in test [12] was “inactive” each time. Moreover, the Potency is 6.09 µM (active) in [2], 48.4 µM (active) in [16] and 24.2 µM (active) in test [11]. Moreover, in test [17], the outcome was inactive.

`Oc1cc(Cl)c(Cl)c(Cl)c1Cl`: the Potency entry in [1], in test [3], in test [4], in test [6], in [14] and in [15] was “inactive” in each case. Also, the Potency entry in test [8], in test [9] and in test [12] was “inactive” in each case. Besides, the Potency in test [2] is 21.2 µM (active); in [7], 29.9 µM (active); in test [11], 33.6 µM (active).

Turning to `O=[N+]([O-])c1ccc(CCl)cc1`, the Potency result in test [1], in test [2], in test [3], in test [4], in test [5] and in test [7] was “inactive” in each case. Besides, the Potency entry in [8], in test [9], in [10], in test [11] and in [12] was “inactive” in each case. Also, the call in test [17] was inactive.

In the case of `Cc1ccc(C)c2ccccc12`, the Potency entry in test [1], in [2], in test [3], in test [4], in test [5] and in test [6] was “inactive” in each case. Besides, the Potency entry in test [14], in [15], in [7], in [8], in test [9] and in test [10] was “inactive” each time. The Potency result in test [11] and in test [12] was “inactive” each time. Further, the call in test [17] was inactive.

`c1ccc2nc(N3CCNCC3)ccc2c1`: the Potency result in [1], in test [2], in test [5], in test [6], in [14] and in [15] was “inactive” throughout. For the same compound, the Potency result in [7], in test [8], in test [16], in test [9], in test [10] and in [11] was “inactive” throughout. Moreover, the Potency result in test [12] was “inactive”. Also, the outcome in [17] was inactive.

For the origin of these results see PubChem BioAssay (Tox21).
